The structures appear in SMILES notation. Compounds without any hit were thinned out: in the full panel of roughly 83,000, 20% have a hit.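 Single-dose data. Exposure time 48 hours. Values below 10 considered active.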 Unmarked numbers belong to inactive results. Calls of active or inactive are those of the source.

Among the test systems are T-47D breast; BT-549 breast; MDA-MB-435 melanoma; SW-620 colon; MCF7 breast; HCT-116 colon; HCC-2998 colon; KM12 colon.
Experiment in all cases: NCI-60 one-dose screen, 48 h (100 = growth as untreated, 0 = no growth, -100 = all killed)
Holding throughout (conditions): 10 µM unless noted

Consider `COc1ccc(Cl)cc1NC(=O)c1cc2c(n1C)-c1nc(NC(=O)C(C)(C)C)sc1CC2`, for which the growth with T-47D breast is 64.5%; with BT-549 breast it was 94.6%; in the test on MDA-MB-435 melanoma, 102%; in the test with SW-620 colon, 107%; in the test with MCF7 breast, 79.4%; with HCT-116 colon it was 85.4%. Besides, the growth with HCC-2998 colon is 118%; with KM12 colon, 94.8%.
On to `CCOc1ccc(-n2c(-c3cc(OC)c(OC)c(OC)c3)nnc2-c2ccc(OC)cc2N)cc1`, for which the growth is 43.4% in the test with T-47D breast; 84% in the test on BT-549 breast; 81.3% in the test with MDA-MB-435 melanoma; 67.2% in the test on SW-620 colon; 40.6% in the test with MCF7 breast; 63.7% in the test with HCT-116 colon. In addition, the growth in the test with HCC-2998 colon was 82.4%; in the test with KM12 colon, 37.8%.
Consider `CCN(CC)CCN1C(=O)c2c(c3c4ccccc4[nH]c3c3[nH]c4ccccc4c23)C1=O`, for which the growth is 81.8% with T-47D breast; 83% in the test on BT-549 breast; 95.6% with MDA-MB-435 melanoma; 46.9% in the test on SW-620 colon; 62% in the test on MCF7 breast; 67% in the test on HCT-116 colon. Further, the growth in the test on HCC-2998 colon is 53.1%; in the test with KM12 colon, 85.2%.
`COc1ccc(CNc2nc3ccccc3c3c(=O)c4ccccc4sc23)cc1OC`: the growth with T-47D breast is 93.5%; in the test on BT-549 breast, 103%; in the test on MDA-MB-435 melanoma, 91.7%; with SW-620 colon, 73.7%; with MCF7 breast, 73.9%; in the test with HCT-116 colon, 68.8%. Besides, the growth was 94% in the test with HCC-2998 colon and 79.8% in the test with KM12 colon.
Take `CCN(CC)CCNc1ccc([N+](=O)[O-])c2sc3cc(Cl)ccc3c(=O)c12`: the growth in the test on T-47D breast is 103%; with BT-549 breast it was 89.9%; with MDA-MB-435 melanoma, 72.8%; in the test with SW-620 colon, 40.2%; in the test on MCF7 breast it was 24.6%; in the test on HCT-116 colon, 11.8%. In addition, the growth in the test on HCC-2998 colon is 47.3%; in the test on KM12 colon, 66.6%.
Regarding `S=c1n(CNc2ccc(Cl)nn2)nc(-c2cc(Cl)cc(Cl)c2Cl)n1/N=C/c1ccc(Cl)cc1`, the growth with T-47D breast is 101%; with BT-549 breast it was 106%; in the test with MDA-MB-435 melanoma, 89.3%; with SW-620 colon, 103%; in the test with MCF7 breast, 87.4%; in the test on HCT-116 colon it was 83.8%. For the same molecule, the results for the growth in the test with HCC-2998 colon and in the test with KM12 colon were 88.6% and 97.1%, respectively.
Turning to `CC(C)C(=O)Nc1nc2c(s1)CCCc1ccn(S(=O)(=O)c3ccccc3)c1-2`, the growth in the test on T-47D breast is 91.9%; in the test on BT-549 breast, 89.8%; with MDA-MB-435 melanoma, 106%; with SW-620 colon it was 105%; with MCF7 breast, 86.3%; in the test with HCT-116 colon, 78.9%. For the same molecule, the growth in the test with HCC-2998 colon is 106%; with KM12 colon, 97.1%.
Regarding `Nc1nc(Cl)c2c(C(F)(F)F)cn(CC3CCNCC3)c2n1`, the growth in the test with T-47D breast was 104%; in the test with BT-549 breast, 103%; in the test with MDA-MB-435 melanoma, 76.5%; in the test on SW-620 colon, 22.4%; in the test on MCF7 breast it was 103%; in the test on HCT-116 colon, 48.3%. For the same molecule, the growth in the test on HCC-2998 colon is 78.9%; in the test on KM12 colon, 101%.
`CCN(CC)C(=O)C1CCN(C(=O)c2ccccc2)CC1`: the growth in the test on T-47D breast was 98.4%; in the test with BT-549 breast it was 93.8%; in the test with MDA-MB-435 melanoma, 104%; in the test on SW-620 colon it was 101%; with MCF7 breast, 96.6%; in the test with HCT-116 colon, 99.2%. For the same molecule, the growth in the test on HCC-2998 colon was 106%; in the test with KM12 colon it was 101%.
Take `CC(C)NCC(O)COc1ccc(CC(N)=O)cc1` (stereo not drawn): the growth with T-47D breast is 98.9%; in the test on BT-549 breast, 96.7%; with MDA-MB-435 melanoma, 107%; with SW-620 colon it was 100%; in the test with MCF7 breast, 98.1%; in the test on HCT-116 colon, 99.2%. For the same molecule, the growth with HCC-2998 colon and in the test on KM12 colon was 106% throughout.
Consider `O=C(Nc1ccc(-n2cc(-c3ccncc3)c(-c3ccc(O)c(Cl)c3)n2)cc1)Nc1cc(C(F)(F)F)cc(C(F)(F)F)c1`, for which the growth was 33.2% in the test on T-47D breast; 20.4% in the test on BT-549 breast; 54.6% in the test on MDA-MB-435 melanoma; 73.9% in the test on SW-620 colon; 55.7% in the test with MCF7 breast; 53.3% in the test with HCT-116 colon. The growth in the test with HCC-2998 colon was 79%; with KM12 colon, 48.7%.
For the molecule `CC(C)(C)C(=O)Nc1nc2c(s1)CCc1ccn(S(=O)(=O)c3ccccc3)c1-2`, the growth with T-47D breast is 66.6%; with BT-549 breast it was 94.5%; in the test with MDA-MB-435 melanoma, 108%; with SW-620 colon it was 101%; in the test on MCF7 breast, 85.9%; in the test with HCT-116 colon, 78.7%. For the same molecule, the values for the growth with HCC-2998 colon and in the test on KM12 colon were 100% and 89.8%, respectively.
Turning to `CN(CCNCc1ccccn1)CCNCc1ccccn1`, the growth with T-47D breast is 0.513% (active); in the test on BT-549 breast, -2.61% (active); in the test on MDA-MB-435 melanoma, -30.7% (active); with SW-620 colon, 4.13% (active); in the test with MCF7 breast it was 6.52% (active); with HCT-116 colon, -25.2% (active). The growth was -46.8% (active) in the test with HCC-2998 colon and -0.112% (active) with KM12 colon.
`CCC1CN2C(=N1)c1ccccc1-c1cc(Cl)ccc12` (stereo not drawn): the growth is 21.9% in the test on T-47D breast; 42.5% in the test on BT-549 breast; 25.4% in the test on MDA-MB-435 melanoma; 18.6% in the test with SW-620 colon; 4.59% (active) with MCF7 breast; 1.68% (active) in the test on HCT-116 colon. In addition, the values for the growth with HCC-2998 colon and with KM12 colon were 28.5% and 16.7%, respectively.
On to `c1ccc(-c2nc3sc(C(c4ccccc4)c4ccccc4)nn3c2-c2ccccc2)cc1`, for which the growth with T-47D breast is 92.6%; in the test on BT-549 breast, 96%; with MDA-MB-435 melanoma it was 98.9%; in the test on SW-620 colon, 91.6%; in the test with MCF7 breast it was 90.8%; in the test on HCT-116 colon it was 84%. Besides, the growth in the test with HCC-2998 colon is 109%; with KM12 colon it was 96.1%.
Regarding `CC(=O)Oc1ccc(C(OC(C)=O)OC(C)=O)cc1`, the growth is 72.1% with T-47D breast; 94.2% in the test on BT-549 breast; 104% in the test on MDA-MB-435 melanoma; 112% with SW-620 colon; 98.5% with MCF7 breast; 92.8% with HCT-116 colon. In addition, the growth is 97.2% with HCC-2998 colon and 98.6% in the test on KM12 colon.

For the origin of these results see PubChem BioAssay (NCI).
